Our source for the B-score values is PubChem BioAssay AID641 (Vanderbilt High Throughput Screening Facility, 2007).

Structures are written as SMILES. Screen size: about 58,000 compounds; about 3,400 (5.9%) were called active. The sample holds actives, similar compounds and a random draw of the others, so the mix is not that of the screen.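 Rule for the calls: active = luminescence count or its row- and column-corrected plate score outside the 99.7% band of the plate's sample wells, on either side; inactive = the rest.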

D(1A) dopamine receptor (Homo sapiens), sequence (P21728 whole entry, looked up): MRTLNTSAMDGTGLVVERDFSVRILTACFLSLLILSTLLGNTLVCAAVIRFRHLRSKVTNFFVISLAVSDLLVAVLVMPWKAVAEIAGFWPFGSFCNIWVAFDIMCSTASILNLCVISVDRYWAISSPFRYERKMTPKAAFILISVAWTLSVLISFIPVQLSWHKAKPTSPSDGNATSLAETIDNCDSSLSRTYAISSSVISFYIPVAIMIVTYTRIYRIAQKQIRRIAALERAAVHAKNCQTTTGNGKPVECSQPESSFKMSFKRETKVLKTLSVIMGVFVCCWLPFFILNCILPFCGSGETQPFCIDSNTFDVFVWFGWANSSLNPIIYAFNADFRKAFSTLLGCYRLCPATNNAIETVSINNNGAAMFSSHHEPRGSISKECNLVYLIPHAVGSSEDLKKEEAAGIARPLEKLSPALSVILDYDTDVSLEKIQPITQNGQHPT

The experiment has as its target D(1A) dopamine receptor (Homo sapiens) (UniProt P21728). As to the kind of experiment: D1 CRE-luciferase signal change, two-sided – cell-based, HEK293 D1, dopamine EC30, D1 allosteric modulator project, primary screen (AID 641). Particulars: dopamine EC30 potentiation, at 10 µM, actives deviate in either direction.
Regarding `CCOCCc1c(O)nc(SCC(=O)NCc2ccco2)[nH]c1=O`, the B-score is 1.04 (inactive).

For the molecule `CCCc1[nH]nc2c1C(C1CC=CCC1)C(C#N)=C(N)O2` (stereo unspecified), the B-score was -0.104 (inactive). Next, `CCOc1ccc(-c2nnn(CC(=O)N3CCN(c4ccc(OC)cc4)CC3)n2)cc1OCC`: 3.84 (active); `Cc1ccc2nc3n(c(=O)c2c1)CCC3`: -0.684 (inactive); `COc1ccc(-n2ncc3c(N4CCCc5ccccc54)ncnc32)cc1`: 0.526 (inactive).

Turning to `COc1cc2[nH]c(=O)n(CCC(=O)NC3CCN(Cc4ccccc4)CC3)c(=O)c2cc1OC`, the B-score was -0.633 (inactive). Consider `COC(=O)c1ccc(OC(=O)c2nn(C)cc2Cl)c(OC)c1`, for which the B-score was -3.71 (active). On to `CCOC(=O)N1CCN(CC(=O)c2ccc3c(c2)CCN3)CC1`, for which the B-score is -0.515 (inactive). Turning to `CC1CCCCN1CC(=O)NCc1ccc2c(c1)OCO2` (stereo unspecified), the B-score is 0.0178 (inactive). Take `N#CCCN1CCN(S(=O)(=O)c2ccc(S(=O)(=O)N3CCCC3)cc2)CC1`: the B-score is 0.478 (inactive). Next, `CCOC(=O)C1CCCN(C(=O)CN(c2ccc(OC)cc2)S(=O)(=O)c2c(C)noc2C)C1` (stereo unspecified): 0.03 (inactive); `O=C(c1ccco1)N1CCN=C1SCc1cccc(Cl)c1`: 6.32 (active). For `CCSc1ncnc2c(C#N)c3n(c12)CCCCC3`, the B-score is 13.8 (active). `Clc1ccc(Cn2ncc3c(NCc4cccnc4)ncnc32)cc1`: the B-score is -2.9 (active). As for `COc1ccc(-c2ccc(Nc3ccc(S(=O)(=O)N4CCCC4)cc3)nn2)cc1OC`, the figure is 1.72 (inactive); as for `Cc1cccc2cc(C#N)c(N3CCCC3)nc12`, -0.4 (inactive); as for `CCn1nnc(NC(=O)c2c(OC)cccc2OC)n1`, -0.273 (inactive). As for `Cc1ccccc1Cn1c(=O)[nH]c2ccccc21`, the B-score is -0.259 (inactive). Take `C=CCn1c(N)c(S(=O)(=O)c2cccs2)c2nc3ccccc3nc21`: the B-score was -0.811 (inactive).

Consider `c1nnc2c3c4c(sc3ncn12)CCC4`, for which the B-score was 0.277 (inactive). As for `COCCn1nnnc1C(c1cc2ccc(OC)cc2[nH]c1=O)N1CCc2ccccc2C1` (stereo unspecified), the figure is -0.278 (inactive); as for `Cc1onc(-c2ccccc2)c1C(=O)N1CCOCC1`, -1.43 (inactive).

On to `COc1ccc(CC(=O)Nc2ccc(-c3nnc(-c4ccccc4)o3)cc2)cc1`, for which the B-score was 0.0608 (inactive). As for `CC1CCCN(Cc2nc3c(c(=O)n(C)c(=O)n3C)n2Cc2cccc3ccccc23)C1` (stereo unspecified), the B-score was -0.313 (inactive). Next, `Cc1ccc(C)n1C(Cc1ccccc1)C(=O)O` (stereo unspecified): 1.32 (inactive); `CCCS(=O)(=O)N1CCC(C(=O)NCCc2ccc(OC)c(OC)c2)CC1`: 1.44 (active). For the molecule `CCCN1C(=O)C(NS(=O)(=O)c2ccc(N)cc2)(C(F)(F)F)C(C(=O)OC)=C1C` (stereo unspecified), the B-score was -0.0535 (inactive). `COc1ccc(CCNC(=O)CCCCn2c(=O)[nH]c3ccccc3c2=O)cc1OC`: the B-score is 0.358 (inactive). Turning to `COc1cccc(-n2cc3c(c2-c2ccccc2)c(=O)n(C)c(=O)n3C)c1`, the B-score was 0.281 (inactive). As for `O=C1CC(N2CCN(C(c3ccccc3)c3ccccc3)CC2)C(=O)N1` (stereo unspecified), the figure is -0.246 (inactive); as for `CCCCNc1nc2ccccc2nc1NS(=O)(=O)c1cccs1`, 19.3 (active). With `CN1CCN(c2ccc(NC(=O)COc3ccc(Cl)cc3Cl)cc2)CC1`, the B-score is -5.29 (active). Next, `Cc1ccc(CNC(=O)CCCNC(=O)c2ccc(Cl)cc2)n1C`: -1.3 (inactive). Next, `CCCCCC(=O)Nc1ccc2oc(-c3ccncc3)nc2c1`: -0.0351 (inactive); `CC/C(=N\O)C(C)(C)/[N+]([O-])=C/c1ccc(Br)cc1`: 0.458 (inactive); `CCCN1CCN(CCCNC(=O)CN2C(=O)COc3ccccc32)CC1`: -0.525 (inactive). Next, `CCCS(=O)(=O)N1CCC(C(=O)NCCCN(C)Cc2ccccc2)CC1`: -0.981 (inactive); `CCNc1nc(NCC)nc(N(C)n2cnnc2)n1`: 6.74 (active).

In the case of `O=C(COc1ccccc1Cl)Nn1cnnc1`, the B-score is -0.264 (inactive). Turning to `O=C(CCC(=O)OCC(F)(F)C(F)F)NCc1ccccc1`, the B-score was 0.31 (inactive).

Regarding `Cc1cc(C)c2nc(N3CCCC3)c(C#N)cc2c1`, the B-score is 0.082 (inactive).

In the case of `N/C(=N\c1nc2ccccc2o1)NC(=O)C(Cc1ccccc1)N1C(=O)c2ccccc2C1=O` (stereo unspecified), the B-score is -0.0263 (inactive). For `CC(=O)Nc1ccc(S(=O)(=O)N2CCCC2C(=O)O)cc1` (stereo unspecified), the B-score was -0.232 (inactive).

`C=CCn1c(SCc2csc(C)n2)nc2scc(-c3ccc(C)o3)c2c1=O`: the B-score was -0.492 (inactive).

Take `COc1ccc(NC(=O)CN2CCN(S(=O)(=O)c3ccc(F)cc3)CC2)cc1Cl`: the B-score was 0.0874 (inactive). As for `COc1nc(OC)nc(N(C)CCO)n1`, the figure is 0.849 (inactive); as for `CCOC(=O)c1sc(NC(=O)CSc2ncccn2)c(C#N)c1C`, 1.81 (inactive); as for `COC(=O)C1=C(C)NC(=O)NC1/C=C/c1ccccc1` (stereo unspecified), 0.394 (inactive). `Cc1ccc(C(c2nnnn2CS(=O)(=O)c2ccc(C)cc2)N2CCC(C(N)=O)CC2)cc1` (stereo unspecified): the B-score is 0.737 (inactive). Regarding `Cc1cc(C)c2c(n1)nn1c(N3CCOCC3)cc(C)nc21`, the B-score is 1.9 (inactive). As for `O=C(CN1C2CCC1CC(NC(=O)C1CC1)C2)NCc1ccccc1` (stereo unspecified), the figure is 0.0586 (inactive). Next, `CC(C)OCCCNc1ncnc2c1[nH]c1ccc(F)cc12`: -3.37 (active); `COC(=O)c1ccccc1NC(=O)CSc1ccccn1`: 3.05 (inactive). As for `C=CCOC(=O)C1=C(C)OC(N)=C(C#N)C1c1ccc(F)cc1` (stereo unspecified), the figure is 0.241 (inactive); as for `O=C(Cn1[nH]c(=O)c2ccccc2c1=O)Nc1cccc(-c2nnc3n2CCCCC3)c1`, 0.394 (inactive). In the case of `CC1(C)CC(=O)C(C=NCCC2=CCCCC2)=C(O)C1`, the B-score is 1.52 (inactive). As to `O=C(CCN1C(=O)c2ccccc2C1=O)Nc1ccncc1`, the B-score was 0.176 (inactive). As to `CCc1ccccc1NC(=O)c1cccs1`, the B-score is -0.318 (inactive). `Cc1ccccc1OCC(=O)Nc1ccc(N2CCN(C(=O)C(C)C)CC2)c(Cl)c1`: the B-score was -0.399 (inactive). Regarding `CCCOC(=O)Nc1sc2c(c1C(=O)OCC)CCC2`, the B-score is -0.0171 (inactive). Turning to `CCOc1ccccc1Oc1cn[nH]c1-c1ccc(OC)cc1O`, the B-score was -0.51 (inactive).

As for `CCOC(=O)c1c(NC(=O)CSc2nnc(Cc3csc(N)n3)n2C)sc(C)c1C`, the B-score was 4.94 (active). As for `COc1ccc(OC)c2sc(NC(=O)C3COc4ccccc4O3)nc12` (stereo unspecified), the figure is 1.13 (inactive); as for `COc1ccc(N2CC(C)Cn3c2nc2c3c(=O)n(Cc3ccccc3F)c(=O)n2C)c(OC)c1` (stereo unspecified), 0.483 (inactive). Turning to `CCCNS(=O)(=O)c1ccc2c(c1)CCCN2C(C)=O`, the B-score is -1.43 (inactive). Next, `CCCC(=O)C1=C(N(C)c2ccccc2)CC(C)(C)C(C(=O)OC)C1=O` (stereo unspecified): 0.78 (inactive); `COc1ccccc1Oc1ccc(S(=O)(=O)Nc2cccnc2)cc1`: -1.35 (inactive). As for `O=c1cc(-c2ccccc2)nc(N2CCCCC2)[nH]1`, the figure is 4.97 (active). Next, `CCOC(=O)[C@H]1CCC[C@@H](NS(=O)(=O)c2ccc(NC(C)=O)cc2)C1`: -0.0967 (inactive); `COCCNC(=O)Cn1cc2c(n1)CCCCC2`: -0.978 (inactive).

As for `N#CCSc1nc2ccccc2c(=O)n1-c1ccccc1`, the B-score was 7.87 (active). Next, `CC(C)OC(=O)CN1C(=O)c2ccccc2C1=O`: 0.49 (inactive); `Cc1cc2cc(CNC(=O)c3ccc(S(=O)(=O)N4CCOCC4)cc3)ccc2[nH]1`: 0.133 (inactive); `Cc1cc(C(F)(F)F)nn1-c1nc(-c2ccco2)cc(C(F)(F)F)n1`: 9.17 (active). On to `CCn1c(SCC(=O)Nc2ccc3c(c2)OCCO3)nc2c(c1=O)SC(C)C2` (stereo unspecified), for which the B-score was 2 (inactive).

For the molecule `Cn1c(-c2ccco2)nc2cc3ccccc3cc21`, the B-score was -4.84 (active).

Turning to `c1ccc2c(NCC3CCCO3)nc(-c3ccncc3)nc2c1` (stereo unspecified), the B-score was 6.75 (active). For `COc1ccc(C(=O)Cn2nnc(-c3ccc(N4CCOCC4)cc3)n2)cc1OC`, the B-score is 0.758 (inactive).

Take `O=C1c2oc3ccc(Br)cc3c(=O)c2C(c2cccc(F)c2)N1CCO` (stereo unspecified): the B-score is -0.882 (inactive). As for `COc1cccc(N2CC(C(=O)Nc3c(C)cccc3C)CC2=O)c1` (stereo unspecified), the figure is 0.869 (inactive); as for `COc1ccc(N=Cc2c(O)[nH]c3ccccc23)cc1OC`, -2.18 (active); as for `O=C(OCc1ccccc1F)c1ccc2c(c1)OCCO2`, 0.452 (inactive).

As for `Oc1ccc(-c2csc(Nc3cccnc3)n2)cc1`, the B-score is 6.13 (active). Next, `C=C(C)Cn1c(N2CCN(CC)CC2)nc2c1c(=O)[nH]c(=O)n2C`: 0.264 (inactive); `COc1ccc(/C(O)=C2/C(=O)C(=O)N(CCCN(C)C)C2c2ccccc2)cc1OC` (stereo unspecified): -0.187 (inactive); `O=C(Nc1cccnc1)c1ccc2c(c1)OCO2`: -0.0115 (inactive). Next, `COC(=O)Nc1ncc(CN2C(=O)c3ccccc3C2=O)s1`: 3.19 (active); `COc1ccc(S(=O)(=O)N2CCC(C(=O)N3CCOCC3)CC2)cc1OC`: 1.55 (inactive); `CCN1CCN(Cc2c(O)ccc3c(=O)c(-c4ccc(OC)c(OC)c4)c(C(F)(F)F)oc23)CC1`: -0.698 (inactive).

Turning to `c1ccc(-c2noc(-c3cccs3)n2)nc1`, the B-score was -6.15 (active). As for `CN(CCC#N)c1ncnc2scc(-c3ccccc3)c12`, the figure is 1.98 (inactive); as for `CCC(=O)N1CCc2cc(S(=O)(=O)NC(C(=O)N3CCc4ccccc4C3)C(C)C)ccc21` (stereo unspecified), 1.68 (inactive); as for `Cc1cccc(NC(=O)C2CCN(S(=O)(=O)c3cccc4cccnc34)CC2)c1`, -1.64 (inactive). Regarding `Cc1occc1C(=O)N1CCCc2ccccc21`, the B-score is 0.259 (inactive). Next, `COc1ccc(OC)c(C(=O)c2coc3ccc(OC)cc23)c1`: 0.803 (inactive); `CCC(=O)N1c2ccc(S(=O)(=O)CCC(=O)N3CCN(c4ccccc4)CC3)cc2CC1C` (stereo unspecified): 0.966 (inactive); `O/N=C(\c1ccc2c(c1)OCCO2)C1CCCCC1`: 8.96 (active).

Turning to `O=C(Nc1cccnc1)c1noc2c1CCCCC2`, the B-score was -2.9 (active).

As to `COc1cc(NS(=O)(=O)c2ccccc2)ccc1-n1nc(C)cc1C`, the B-score is -0.763 (inactive). For the molecule `C=CCNC(=O)CCCOc1cccc(C)c1`, the B-score was 0.267 (inactive). As to `O=C(CCCCn1c(=O)[nH]c2ccccc2c1=O)NCc1ccc2c(c1)OCO2`, the B-score is 0.766 (inactive).
